Data taken from the supplement of paper PMC7156485.
± gives the standard deviation of the averaged measurements.

System: HCC1569
Assay: cell number relative to DMSO (% of DMSO); higher = more cells (less growth inhibition / toxicity)
Details: concentration: 10 µM; 24 h
Summary of the method: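 After 24 h at 37 °C with compounds at 10 µM, in triplicate, HCC1569 and TDF cells were fixed with 3.7% formaldehyde. Immunostaining used a rabbit anti-H1.0 antibody and an AlexaFluor 647 secondary, with DAPI, and six fields per well were imaged at ×10. H1.0 nuclear intensity or cell number is presented as percent of the plate control, from the median of replicates, with HCC1569 values smoothed for positional effects.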
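Further: TDF denotes transformed human dermal fibroblasts of mesenchymal origin.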

**Q.** For NCC(O)(CS(=O)(=O)O)c1ccc(Cl)cc1 (stereo not given) [2-Hydroxysaclofen], which cell number is on record?
**A.** 101

**Q.** How did the cell number turn out when O=C(O)c1ccc(O)c2ncccc12 [8-hydroxy-5-quinolinecarboxylic acid] was run?
**A.** 102

**Q.** CCNC(=O)C1OC(n2cnc3c(N)nc(NCCc4ccc(CCC(=O)O)cc4)nc32)C(O)C1O.Cl (stereo not given) was tested. Which cell number did it give?
**A.** 118

**Q.** Which cell number does the source give for COc1ccc2c(c1)c(CC(=O)N1CCOCC1)c(C)n2C(=O)c1ccc(Cl)cc1 here?
**A.** 102

**Q.** With NC(=O)N1c2ccccc2C=Cc2ccccc21 [Carbamazepine] as the molecule, how does the cell number read?
**A.** 101 ± 6.6

**Q.** Which cell number does the source give for COc1cc2c(cc1OC)-c1cc3ccc(OC)c(OC)c3c[n+]1CC2.[Cl-] [Palmatine chloride] here?
**A.** 100

**Q.** For O=c1cc(-c2ccc(O)c(O)c2)oc2cc(O)c(C3OC(CO)C(O)C(O)C3O)c(O)c12 (stereo not given) [Homoorientin], which cell number is on record?
**A.** 101

**Q.** CN(C)c1nc(N)c(C(=O)N=C(N)N)nc1Cl.Cl [5-(N,N-Dimethyl)amiloride hydrochloride] was tested. Which cell number did it give?
**A.** 99.9

**Q.** OCC1=CC(O)C2C=COC(OC3OC(CO)C(O)C(O)C3O)C12 (stereo not given) [Aucubin] was tested. Which cell number did it give?
**A.** 99.6

**Q.** How did the cell number turn out when CC1=NS(=O)(=O)c2cc(Cl)ccc2N1 [Diazoxide] was run?
**A.** 101.1 ± 0.59

**Q.** O=C1NC(=O)C(c2c[nH]c3ccccc23)=C1c1c[nH]c2ccccc12 [Bisindolylmaleimide IV] was tested. Which cell number did it give?
**A.** 91.2

**Q.** How did the cell number turn out when CCC(NC(C)C)C(O)c1ccc(O)c(O)c1.CS(=O)(=O)O (stereo not given) [Isotharine mesylate] was run?
**A.** 103

**Q.** How did the cell number turn out when O=C1NC(=O)C(=Cc2ccc(-c3ccc(F)cc3O)o2)S1 was run?
**A.** 97.3

**Q.** CN1CCc2cc(Cl)c(O)cc2C(c2ccccc2)C1.Cl (stereo not given) was tested. Which cell number did it give?
**A.** 103

**Q.** With CC(=O)C1(O)CCC2C3CCC4=CC(=O)CCC4(C)C3CCC21C (stereo not drawn) [17alpha-hydroxyprogesterone] as the molecule, how does the cell number read?
**A.** 98.8

**Q.** Which cell number does the source give for CC(C)C(=O)Nc1ccc([N+](=O)[O-])c(C(F)(F)F)c1 [Flutamide] here?
**A.** 81.3 ± 22

**Q.** How did the cell number turn out when CC(O)CCCC(O)C=CC1C(O)CC(O)C1CC=CCCCC(=O)O [19(R)-Hydroxy-prostaglandin F2a] was run?
**A.** 104

**Q.** For O=C(C=Cc1ccc(O)c(O)c1)c1ccc(O)cc1O [Butein], which cell number is on record?
**A.** 74.3

**Q.** Which cell number does the source give for [N-]=[N+]=Nc1ccc(C(=O)CSCC(NC(=O)CCC(N)C(=O)O)C(=O)NCC(=O)O)cc1 (stereo not drawn) [S-(p-Azidophenacyl)glutathione] here?
**A.** 103

**Q.** Which cell number does the source give for CCCCCC(O)C=CC=CCC=CC=CC(O)CCCC(=O)O (stereo not given) here?
**A.** 115

**Q.** CCCCC(C)(O)CC=CC1C(O)CC(=O)C1CCCCCCC(=O)OC (stereo not given) [Misoprostol] was tested. Which cell number did it give?
**A.** 106

**Q.** For O=C(O)c1cc(=O)c2c(Cl)cc(Cl)cc2[nH]1 [5,7-Dichlorokynurenic acid], which cell number is on record?
**A.** 102

**Q.** How did the cell number turn out when CC(CCc1ccc(O)cc1)NCCc1ccc(O)c(O)c1.Cl (stereo not given) [Dobutamine.HCl] was run?
**A.** 104

**Q.** C#CC1(O)CCC2C3CCC4=Cc5oncc5CC4(C)C3CCC21C (stereo not given) [Danazol] was tested. Which cell number did it give?
**A.** 97.02 ± 0.7

**Q.** How did the cell number turn out when COC(=O)C(N)Cc1ccc(Cl)cc1.Cl (racemic) [DL-p-Chlorophenylalanine methyl ester hydrochloride] was run?
**A.** 97.3

**Q.** For Cl.N=c1c[n+](N2CCOCC2)[n-]o1 [3-Morpholinosydnonimine hydrochloride], which cell number is on record?
**A.** 104

**Q.** With CS(=O)(=O)N1CCN(Cc2cc3nc(-c4cccc5[nH]ncc45)nc(N4CCOCC4)c3s2)CC1 as the molecule, how does the cell number read?
**A.** 57.3

**Q.** Which cell number does the source give for C=CC1CN2CCC1CC2C(O)c1ccnc2ccc(OC)cc12.Cl.O (stereo not given) here?
**A.** 99.6

**Q.** Which cell number does the source give for CCC1C(=O)N(C)c2cnc(Nc3ccc(C(=O)NC4CCN(C)CC4)cc3OC)nc2N1C1CCCC1 (stereo not given) here?
**A.** 27.1

**Q.** Which cell number does the source give for Oc1cc2c(cc1O)CN(C(=S)NCCc1ccc(Cl)cc1)CCC2 [Capsazepine] here?
**A.** 106

**Q.** For Cl.O=C(OCCN1CCOCC1)C1(c2ccccc2)CCCCC1, which cell number is on record?
**A.** 99.8

**Q.** For CN(c1ncccc1CNc1nc(Nc2ccc3c(c2)CC(=O)N3)ncc1C(F)(F)F)S(C)(=O)=O, which cell number is on record?
**A.** 54.6

**Q.** For O=c1c(O)c(-c2ccc(O)cc2O)oc2cc(O)cc(O)c12 [Morine], which cell number is on record?
**A.** 101

**Q.** With CCCCCCCCCCCCCCCCCCOCC(COP(=O)([O-])OCC[N+](C)(C)C)OC(C)=O (stereo not given) as the molecule, how does the cell number read?
**A.** 98.8

**Q.** For CCCCC=CCCCCCCCC(=O)O [9(E)-Tetradecenoic acid], which cell number is on record?
**A.** 98.8

**Q.** For CN(N=O)C(=O)NC1C(O)OC(CO)C(O)C1O (stereo not given) [Streptozocin], which cell number is on record?
**A.** 101

**Q.** How did the cell number turn out when CCC(C)SSc1ncc[nH]1 (stereo not given) [2-(sec-butyldisulfanyl)-1H-imidazole] was run?
**A.** 83.7

**Q.** With CS(=O)(=O)CCNCc1ccc(-c2ccc3ncnc(Nc4ccc(OCc5cccc(F)c5)c(Cl)c4)c3c2)o1.Cc1ccc(S(=O)(=O)O)cc1.Cc1ccc(S(=O)(=O)O)cc1 [Lapatinib ditosylate] as the molecule, how does the cell number read?
**A.** 88.5

**Q.** How did the cell number turn out when O=C(NC(CO)C(O)c1ccc([N+](=O)[O-])cc1)C(Cl)Cl (stereo not given) [Chloramphenicol] was run?
**A.** 100

**Q.** O=C(O)C(=Cc1c(C(=O)O)[nH]c2cc(Cl)cc(Cl)c12)c1ccccc1 was tested. Which cell number did it give?
**A.** 105
